Many of the other results were omitted from the sample, so hits are more common in it than they were.
Giardia FBPA inh = Giardia lamblia aldolase inhibition. A8B2U2. Potency, µM (titrated, usually from 59.6 µM), for inactives: at the highest dose activity, negative = inhibition, usual class: inhibitors. hit rate 0.71% among 290,000. purified Giardia FBPA. AID 2451; also: potency is read from the fitted curve at half-maximal effect; % is scaled to controls: 0 for no effect and ±100 for the full control effect; nearly all actives have a fitted effect of over 55% in size
Target sequence (A8B2U2 whole entry, looked up): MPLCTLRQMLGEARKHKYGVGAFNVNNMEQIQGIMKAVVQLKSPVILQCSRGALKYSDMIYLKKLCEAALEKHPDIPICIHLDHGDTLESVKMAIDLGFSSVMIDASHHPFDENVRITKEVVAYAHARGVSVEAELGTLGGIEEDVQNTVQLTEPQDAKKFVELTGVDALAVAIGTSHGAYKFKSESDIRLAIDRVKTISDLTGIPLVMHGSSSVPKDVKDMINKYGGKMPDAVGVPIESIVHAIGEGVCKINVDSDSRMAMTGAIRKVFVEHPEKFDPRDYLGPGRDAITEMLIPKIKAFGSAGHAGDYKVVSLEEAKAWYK
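40 nM FBPA preincubated 10 min at RT with compound (up to 57.5 uM final), then substrate plus GAPDH/TPI/NAD/arsenate coupling and diaphorase/resazurin added. Fluorescence read after 20 min at RT, 525/598 nm.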
Cycloheximide cs = affects cycloheximide protein synthesis inhibition readout, counter-screen; cell reporter, cycloheximide protein synthesis inhibition counterscreen; max response, %; hit rate 12% among 300,000; AID 2314; in the data active = max response mostly above about 13%, no sharp cut-off; inactive = mostly below about 14%; also: read at 38.3 µM for the half of the compounds with a filed dose; 0% is about no effect
LmPK inh = inhibitors of Leishmania mexicana pyruvate kinase. Q27686. purified LmPK, Kinase-Glo ATP luminescence, 1 h. Potency, µM (highest dose often 57.5 µM), for the others: at the highest dose activity change, negative = inhibition, most hits filed as inhibitors. hit rate 0.37% among 290,000. AID 1721; also: potency is read from the fitted curve at half-maximal effect; % is scaled to controls: 0 for no effect and ±100 for the full control effect
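Purified LmPK (0.1 nM) with 0.5 mM PEP and 0.1 mM ADP in imidazole buffer pH 7.2 with MgCl2/KCl, 1 h at room temperature. ATP formed was read by luciferase luminescence and normalized to no-enzyme and uninhibited controls.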
Sm TGR inh = inhibitors of Schistosoma mansoni thioredoxin glutathione reductase | hit rate 3% among 360,000 | purified TGR, DTNB reduction, TNB absorbance 405 nm | AID 485364 | Potency, µM (series often up to 114 µM), without a hit: at the top dose activity change, negative = inhibition, hits mostly inhibitors | Q962Y6; also: potency is read from the fitted curve at half-maximal effect; % is scaled to controls: 0 for no effect and ±100 for the full control effect; nearly all actives have a fitted effect of over 60% in size
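First, TGR (20 nM dispensed) and NADPH were mixed with compound. Second, a 15 min room-temperature incubation followed. Third, further NADPH and then DTNB were added to start the reaction. Finally, TNB absorbance was monitored kinetically.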
Tb PYK inh = inhibitors of Trypanosoma brucei pyruvate kinase; TbPYK enzyme, Kinase-Glo Plus ATP luminescence, 45 min; Potency, µM (series often up to 76.8 µM), for the others: at the top dose activity, negative = inhibition, actives largely listed as inhibitors; hit rate 0.12% among 410,000; Q57TT1; AID 624173; also: potency is read from the fitted curve at half-maximal effect; % is scaled to controls: 0 for no effect and ±100 for the full control effect; nearly all actives have a fitted effect of over 50% in size
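Readout: single end-point luminescence (Kinase-Glo Plus, 10 min). Reaction conditions were TbPYK/substrate plus 130 uM ADP, 45 min at RT, pH 7.2 TEA buffer. No-enzyme wells served as controls, and data were normalized before concentration-response fitting.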
Shiga inhibitor = inhibitors of Shiga toxin in Vero cells; Vero cells, Shiga toxin protein synthesis inhibition reporter; inhibition, % at 38.7 µM; hit rate 9.2% among 290,000; in the data active = inhibition mostly above about 28%, no sharp cut-off; inactive = mostly below about 43%; also: 0% is about no effect
* hit, by the source's call; ? = inconclusive; / = no result given; [ ] = another dose, or the depositor's remark. Unless noted, calls follow the shape of the dose curve; as a rule, active = well fitted curve in the direction sought with a large enough effect; inconclusive = small, poorly fitted or top-dose-only effect, or another doubt; inactive = no such curve, though single readings can be large; an effect the other way counts as inactive or inconclusive.

SMILES | Giardia FBPA inh | Cycloheximide cs | LmPK inh | Sm TGR inh | Tb PYK inh | Shiga inhibitor
CN(C)c1c2ccccc2nc2c(F)c(F)c(F)c(F)c12 | -4% | 33* | 0% | -16% | 1% | 57
Cc1ccc(CNC(=O)C2CCN(S(=O)(=O)c3c(C)noc3/C=C/c3ccco3)CC2)cc1 | -5% | 5 | 7% | 40µM* | 2% | 9
O=C(NCc1ccco1)Nc1ccc(Br)cc1Cl | 0% | 48* | 3% | 0% | 9% | 87*
O=C(COC(=O)C1CC2C=CC1C2)NCc1ccco1 (configuration not stated) | -4% | -7 | 1% | 50µM* | 2% | -7
CC(=O)n1cc([C@@H]2C=C(C(=O)N3CCN(Cc4ccc5c(c4)OCO5)CC3)O[C@H](OCCCCO)C2)c2ccccc21 | -1% | -3 | 6% | -6% | -4% | -16
CC(=O)N1[C@H](Cc2ccccc2)C=C[C@]1(C)C(=O)NCCN1CCOCC1 | 2% | 11* | 0% | 1% | -3% | 23
COc1ccc(/C=C/C(=O)OCC(=O)Nc2cc(S(=O)(=O)N(C)C)ccc2Cl)cc1 | 3% | 13* | 0% | 0% | -5% | 58*
Clc1ccc2c(c1)CNc1c(ncnc1N1CCOCC1)O2 | 1% | 12* | -2% | -3% | -2% | -14
O=C1c2ccccc2NC2(CCCC2)N1N=C1CCCC1 | 0% | 29* | 1% | / | -7% | 74*
Cc1ccc(-n2c(C)nc3c(cnn3-c3ccccc3)c2=O)cc1 | / | / | / | 13% | 3% | /
CCc1nnc(NC(=O)/C=C/c2cccs2)s1 | 7% | 17* | 2% | 17% | -8% | 40
O=C(CSc1ccc(Cl)cc1)Nc1cccc(-c2nnc(-c3ccco3)o2)c1 | 1% | 1 | 5% | 6% | -8% | 2
CCS(=O)(=O)c1ncc(Cl)c(C(=O)Nc2ccc(S(=O)(=O)N(C)c3ccccc3)cc2)n1 | 1% | -18 | 0% | 0.5µM* | 7% | -22
COc1ccc(/C=N/Nc2nc(=O)[nH]nc2C)cc1[N+](=O)[O-] | -15% | 7 | -11% | -6% | 0% | 6
O=C(Nc1nnc(C2CC2)s1)C1COc2ccccc2O1 (configuration not stated) | 4% | 34* | 0% | ? | -2% | 75
COCCc1nn2c(=O)cc(COC(=O)c3ccccc3C)nc2s1 | / | / | / | 3% | -2% | /
COc1ccccc1NC(=O)CSc1nc2ccccc2c2nc(-c3ccccc3)nn12 | / | / | / | 7% | -2% | /
COc1cc(/C=N/NC(=O)c2nnn(-c3nonc3N)c2C(C)C)ccc1O | / | -12 | -13% | -7% | 1% | -2
Cc1ccc(SCC(=O)O/N=C(\N)c2ccc([N+](=O)[O-])cc2)cc1 | -5% | -3 | 2% | -21% | 0% | -6
COc1ccc(CNC(=O)COC(=O)c2cc(-c3ccco3)nc3ccccc23)cc1 | -15% | 16 | -6% | 11µM* | / | -37
O=C(CSc1nc2ccc(Cl)cc2[nH]1)NCCc1ccccc1 | -24% | -6 | 4% | 1% | 2% | -2
CC(=O)Nc1ccc(C2=NN(c3ccccc3)C(c3cccs3)C2)cc1 (configuration not stated) | -6% | 70* | 3% | 3% | 0% | 88*
O=c1cc(-c2ccccc2)oc2cc(O)c(O)c(O)c12 | 10µM* | / | / | / | ? | /
Cc1ccc(N/C=C/C(=O)c2ccc(C)cc2)cc1 | 7% | 65* | 30% | -24% | -5% | 124*
CO[C@H]1COC(=O)C/C=C\[C@@H](C)COC(=O)[C@@H](CCSC)NC(=O)C/C=C\[C@@H]1C | 1%[12.9 µM] | / | / | / | / | /
SMILES | Giardia FBPA inh | Cycloheximide cs | LmPK inh | Sm TGR inh | Tb PYK inh | Shiga inhibitor
CC(=O)c1sc(NCCOc2ccc(C)cc2)nc1C | -25% | 28* | 1% | 17% | 1% | 60*
Cc1nn(C)c2c1c(C(F)(F)F)cc(=O)n2C(C)C(=O)N1CCN(c2ccccc2)CC1 (configuration not stated) | / | / | / | 2% | 0% | /
CCOc1ccc(C(=O)c2oc3ccccc3c2NC(=O)Cc2coc3ccc(CC)cc23)cc1 | / | / | / | 6% | 2% | /
Nn1c(SCc2cn3cc(Cl)ccc3n2)nnc1-c1ccncc1 | -25% | 2 | 8% | 4% | -1% | -2
COc1cccc(CNC(=O)COC(=O)c2nc(Cl)c(Cl)c(Cl)c2Cl)c1 | / | / | / | 3.2µM* | -4% | /
COc1ccc(NC(=O)NCc2ccncc2)cc1 | -2% | -1 | -1% | 9% | 4% | -22
Cc1cc(/C=c2/sc3nc4ccccc4n3c2=O)c(C)n1-c1ccccn1 | -7% | 67* | -12% | -6% | -20% | 27
CCC(C(=O)NCc1ccco1)N(C(=O)CNS(=O)(=O)c1ccccc1)c1ccc(F)cc1 (configuration not stated) | 12% | -3 | -2% | 6% | -1% | -9
COCCCN(C(=O)c1ccccc1F)c1nc(-c2ccc(OC)cc2)cs1 | -16% | 10 | -21% | -1% | 1% | 1
CCCCOc1ccc(C(=O)N(Cc2ccc(N(C)C)cc2)Cc2ccco2)cc1 | / | / | / | 4% | -3% | /
COc1ccc(C)cc1NC(=O)C(=O)NCC(c1cccnc1)N1CCN(c2ccccc2F)CC1 (configuration not stated) | / | / | / | 0% | -7% | /
CCc1cccc(C)c1NC(=O)Cn1ccn(-c2cccc(OC)c2)c(=O)c1=O | / | / | / | 4% | -2% | /
O=C(COCC(=O)N/N=C/c1ccccc1F)N/N=C/c1ccccc1F | -11% | 11 | 1% | 1% | -2% | 22
COc1ccc(Nc2nc(-c3ccc(OC)cc3)c(CCC(=O)O)s2)cc1 | 3% | 2 | 5% | -19% | -6% | -6
O=C(NCc1cccnc1)c1noc2c1CCCCC2 | 1% | 4 | -3% | 2% | -11% | 55
CC(C)N(Cc1ccccc1)C(=O)COC(=O)/C=C/c1cnc2ccccc2n1 | 3% | 21* | 0% | -22% | -1% | 50
CCOc1ccc(-c2nc(Cn3c(=O)cc(-c4ccccc4)c4c(C)nn(C)c43)c(C)o2)cc1 | / | / | / | 12% | 0% | /
CCOC(=O)c1sc2nc(N3CCOCC3)c3c(c2c1N)CC(C(C)C)OC3 (configuration not stated) | -2% | -3 | 4% | 1% | -5% | -6
Cc1ccc(C(=O)c2sc(Nc3ccccc3)c(S(=O)(=O)c3ccccc3)c2N)c(C)c1 | / | / | / | 5% | 3% | /
Cc1cc(NC(=O)c2cc(-c3ccc(O)cc3)on2)no1 | 8% | 42* | 1% | -10% | 5% | 93*
O=C(COC(=O)[C@@H]1CC(O)CN1S(=O)(=O)c1ccc2c(c1)OCCO2)Nc1cc(F)ccc1F (some centres not stated) | / | / | / | / | -10% | /
CCCCCCC(=O)c1c(C)[nH]c(C(=O)OCC)c1C | -6% | 30* | -8% | 3% | 12% | 81*
O=C(/C=C/c1cccs1)Nc1ccc(Br)cn1 | 2% | 43* | -1% | -3% | 3% | 60*
CC(C)c1ccc(/C=N/Nc2ccc(C(=O)O)cc2)cc1 | 6% | 2 | -5% | -22% | 3% | 9
O=C(O)c1ccccc1-n1ncc2c1/C(=C/c1ccc(Cl)cc1)CC2 | 3% | 9 | 6% | 14µM* | / | 28
